Data published in PubChem BioAssay (NCI).
The panel holds about 83,000 compounds, 20% with a hit somewhere; the sample as a whole holds those more often.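 48-hour exposure, single concentration, 96-well plates; percent growth endpoint where 0 means no net growth. Active: below 10.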 Values without a mark were called inactive. The source made the active and inactive calls.

What was measured:
Assay in all cases: NCI-60 one-dose screen, 48 h (100 = growth as untreated, 0 = no growth, -100 = all killed)
Conditions in all cases: 10 µM unless noted
NCI-H23 lung = tested on: NCI-H23 lung
NCI-H226 lung = tested on: NCI-H226 lung
NCI-H322M lung = tested on: NCI-H322M lung
HOP-62 NSCLC = tested on: HOP-62 NSCLC
NCI-H460 lung = tested on: NCI-H460 lung
HOP-92 NSCLC = tested on: HOP-92 NSCLC
A549/ATCC NSCLC = tested on: A549/ATCC NSCLC
786-0 renal = tested on: 786-0 renal
COLO 205 colon = tested on: COLO 205 colon
DU-145 prostate = tested on: DU-145 prostate
K-562 leukemia = tested on: K-562 leukemia
MALME-3M melanoma = tested on: MALME-3M melanoma
MDA-MB-231 breast = tested on: MDA-MB-231 breast
RXF 393 renal = tested on: RXF 393 renal
SF-268 CNS = tested on: SF-268 CNS
SF-295 CNS = tested on: SF-295 CNS
SF-539 CNS = tested on: SF-539 CNS
M14 melanoma = tested on: M14 melanoma
UACC-257 melanoma = tested on: UACC-257 melanoma
NCI-H522 lung = tested on: NCI-H522 lung

SMILES | growth (NCI-H23 lung) | growth (NCI-H226 lung) | growth (NCI-H322M lung) [%] | growth (HOP-62 NSCLC) | growth (NCI-H460 lung) | growth (HOP-92 NSCLC) | growth (A549/ATCC NSCLC) | growth (786-0 renal) | growth (COLO 205 colon) | growth (DU-145 prostate) | growth (K-562 leukemia) | growth (MALME-3M melanoma) | growth (MDA-MB-231 breast) | growth (RXF 393 renal) | growth (SF-268 CNS) | growth (SF-295 CNS) | growth (SF-539 CNS) | growth (M14 melanoma) | growth (UACC-257 melanoma) | growth (NCI-H522 lung) [%]
COc1ccc(-c2cc(-c3c(C)oc4cc5occc5c(OC)c4c3=O)nc(N)c2C#N)cc1OC | 73.4% | 66.2% | 81.2 | 50.3% | 32.4% | 10.6% | 57.2% | 83.1% | 68.1% | 81.9% | 32% | 86.4% | 64.4% | 61.6% | 65.1% | 52.1% | 64.2% | 72.2% |  | 
CC1(C)C(=O)/C(=C\c2ccccn2)C[C@]2(C)[C@H]3CC[C@@H]4[C@@H](C(=O)/C=C/c5ccccn5)CC[C@@]4(C)[C@]3(C)CC[C@@H]12 | -49.2% (active) | -33.8% (active) | 21.3 | -26.7% (active) | -36.2% (active) | -31.9% (active) | 5.27% (active) | -69.4% (active) | -34.4% (active) | -77.1% (active) | 0.811% (active) | -35.8% (active) | -60% (active) | -90.7% (active) | 9.75% (active) | -77.9% (active) | -43.5% (active) | 3.45% (active) | 7.39% (active) | 
Cn1cc(-c2csc(-c3c[nH]c4ccc(F)cc34)n2)c2cccnc21 | 50.4% | 59.7% | 74.8 | 43.2% | 11.4% | 71.9% |  | 66.6% | 35.6% | 61.9% | 19.8% |  | 50.1% | 54.4% | 51.1% | 14.8% | 31% | 13.7% | 63.4% | 12.6
Cn1c(=O)c2c(ncn2CCC(=O)Nc2ccc(F)cc2)n(C)c1=O | 100% | 109% | 105 | 92.6% | 108% | 95.5% | 89.5% | 95.1% | 108% | 105% | 96% | 114% | 102% | 115% | 103% | 105% | 96.9% | 97.8% |  | 
CC1(C)NC2=C(C(Nc3cccnc3)N1)C(c1ccc([N+](=O)[O-])cc1)C(C(=O)c1ccc(N=[N+]=[N-])cc1)O2 (centres undefined) | 103% | 105% | 100 | 103% | 95.4% | 94% | 104% | 100% | 109% | 106% | 101% | 99.2% | 102% | 112% | 101% | 104% | 102% | 104% | 104% | 
C=C1CC[C@@H](C(=O)OC)Cc2nc(C)ccc21 | 97% | 103% | 109 | 106% | 106% | 106% | 98.5% | 101% | 117% | 119% | 101% | 105% | 108% | 118% | 109% | 98.4% | 99.3% | 105% | 94.4% | 
NCCn1cc(-c2nc(-c3c[nH]c4ncccc34)cs2)c2cc(F)ccc21 | 76.7% | 74.5% | 76.9 | 73.6% | 51.3% | 49.1% | 61.7% | 87.5% | 49.2% | 93.9% | 22.6% | 78.6% | 63.9% | 86.7% | 82.1% | 96.7% | 82.7% | 86.2% | 93.8% | 
COC(=O)[C@]12CC[C@@H](C(C)=O)[C@@H]1[C@H]1CC[C@@H]3[C@@]4(C)C/C(=C/c5cccnc5)C(=O)C(C)(C)[C@@H]4CC[C@@]3(C)[C@]1(C)CC2 | 53.2% | 48.1% | 93.9 | 103% | 70.9% | 66.7% | 51.4% | 84.9% | 82.5% | 68.8% | 18.3% | 29.9% | 76.6% | 30.9% | 68.6% | 75.3% | 81% | 56.7% | 58.1% | 
